Results on 25 compounds are retold here after the supplement of paper PMC8285479.

± gives the standard deviation of the averaged measurements. The full ranking holds about 1,900 compounds; the median of “normalised cell viability (NPI; 0 = phenylarsine oxide control, 1 = DMSO control)” is about 1, and the lowest 2% start at about 0.039. The entries come from a sample that favours the lowest values as a whole.

For the assay, the system named is NCI-H1944. The assay can be described thus: normalised cell viability (NPI; 0 = phenylarsine oxide control, 1 = DMSO control) (fraction of DMSO control); NCI-H1944 is a non-small cell lung cancer line; higher = more viable cells (less compound toxicity). The conditions noted are these: 6 days.
Setting [1] is: glucocorticoid arm: hydrocortisone 2.75 uM co-treatment, compound 1 µM.
Where [2] appears, read: glucocorticoid arm: hydrocortisone 2.75 uM co-treatment, compound 5 µM.
[3] abbreviates: glucocorticoid arm: hydrocortisone 2.75 uM pre-treated 2 days and continued, compound 1 µM.
[4] abbreviates: glucocorticoid arm: hydrocortisone 2.75 uM pre-treated 2 days and continued, compound 5 µM.
[5] abbreviates: glucocorticoid arm: vehicle, compound 1 µM.
[6] abbreviates: glucocorticoid arm: vehicle, compound 5 µM.
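Note: CTB read-out in 384-well plates, triplicate wells, NPI normalised per plate against 1 µM phenylarsine oxide (0) and 0.1% DMSO (1) controls.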

`CCS(=O)(=O)Nc1ccc2[nH]c(O)c(C(=Nc3ccc(CN4CCCCC4)cc3)c3ccccc3)c2c1` [Hesperadin]: the normalised cell viability under setting [1] was found to be 0.435 ± 0.035; the normalised cell viability under setting [2] came out at 0.396 ± 0.068; the normalised cell viability under setting [3] was 0.419 ± 0.087; the normalised cell viability under setting [4] worked out at 0.51 ± 0.08; the normalised cell viability under setting [5] came out at 0.371 ± 0.08; the normalised cell viability under setting [6] is 0.218 ± 0.035.

As to `CC(C)C[C@H](NC(=O)[C@H](CCc1ccccc1)NC(=O)CN1CCOCC1)C(=O)N[C@@H](Cc1ccccc1)C(=O)N[C@@H](CC(C)C)C(=O)[C@@]1(C)CO1` [Carfilzomib (PR-171)], the normalised cell viability was 0.0181 ± 0.0047 under setting [1]; 0.000755 ± 0.00097 under setting [2]; 0.777 ± 0.051 under setting [3]; 0.12 ± 0.025 under setting [4]; 0.0054 ± 0.0013 under setting [5]; -0.000926 ± 0.0006 under setting [6].

As to `CCCCCCCCCC(=O)NC(CN1CCOCC1)[C@H](O)c1ccccc1` (mixture of isomers), the normalised cell viability under setting [1] came to 1.01; the normalised cell viability under setting [2] was determined as 0.9997 ± 0.0096; the normalised cell viability under setting [3] turned out to be 1.02 ± 0.026; the normalised cell viability under setting [4] is 1.01 ± 0.024; the normalised cell viability under setting [5] worked out at 1.01; the normalised cell viability under setting [6] was 0.997 ± 0.014.

As to `CC(C)C[C@H](NC(=O)[C@H](CCc1ccccc1)NC(=O)CN1CCOCC1)C(=O)N[C@@H](Cc1ccccc1)C(=O)N[C@@H](CC(C)C)C(=O)[C@@]1(C)CO1` [Carfilzomib], the normalised cell viability under setting [1] is 0.0119 ± 0.0019; the normalised cell viability under setting [2] came out at 0.198 ± 0.017; the normalised cell viability under setting [3] was 0.652 ± 0.035; the normalised cell viability under setting [4] came to 0.986 ± 0.013; the normalised cell viability under setting [5] is 0.00203 ± 0.0017; the normalised cell viability under setting [6] is 0.0026 ± 0.00057.

Regarding `CNC(=N)NCCC[C@H](N)C(=O)O` [NG-Monomethyl-L-arginine acetate], the normalised cell viability runs as follows: under setting [1], 1.001 ± 0.009; under setting [2], 0.985 ± 0.022; under setting [3], 1.001 ± 0.0081; under setting [4], 0.879 ± 0.24; under setting [5], 0.9883 ± 0.0097; under setting [6], 0.991 ± 0.0079.

As to `S=C=Nc1cccc(NC(=S)NCCCCNC(=S)Nc2cccc(N=C=S)c2)c1`, the normalised cell viability is, setting by setting: under setting [1], 1.04 ± 0.04; under setting [2], 1.05 ± 0.015; under setting [3], 1.02 ± 0.033; under setting [4], 1.04 ± 0.032; under setting [5], 1.017 ± 0.0058; under setting [6], 1.003 ± 0.0058.

On to `CCc1cccc(N(C)C(=N)Nc2cccc3ccccc23)c1`, for which the normalised cell viability worked out at 0.999 ± 0.027 under setting [1]; 0.918 ± 0.012 under setting [2]; 1.006 ± 0.0069 under setting [3]; 0.967 ± 0.013 under setting [4]; 1.003 ± 0.0064 under setting [5]; 1.01 ± 0.01 under setting [6].

Take `COc1ccc2c(c1)c(CC(=O)O)c(C)n2Cc1ccc(F)cc1` [1-(4-Fluorobenzyl)-5-methoxy-2-methylindole-3-acetic acid]: the normalised cell viability amounted to 0.987 ± 0.014 under setting [1]; 0.977 ± 0.017 under setting [2]; 0.983 ± 0.028 under setting [3]; 0.982 ± 0.013 under setting [4]; 0.9717 ± 0.0076 under setting [5]; 0.974 ± 0.0027 under setting [6].

With `COC(=O)Nc1ccc(-c2nc(N3CCOCC3)c3cnn(C4CCN(C(=O)OC)CC4)c3n2)cc1`, the normalised cell viability was 0.505 ± 0.038 under setting [1]; 0.753 ± 0.013 under setting [2]; 0.563 ± 0.029 under setting [3]; 0.769 ± 0.067 under setting [4]; 0.476 ± 0.02 under setting [5]; 0.924 ± 0.015 under setting [6].

For `CCn1nnc2c(N3CCOCC3)nc(-c3ccc(NC(=O)Nc4ccc(C(=O)N5CCN(C)CC5)cc4)cc3)nc21`, the normalised cell viability under setting [1] was 0.201 ± 0.0067; the normalised cell viability under setting [2] is 0.375 ± 0.015; the normalised cell viability under setting [3] was 0.287 ± 0.01; the normalised cell viability under setting [4] came to 0.543 ± 0.024; the normalised cell viability under setting [5] turned out to be 0.077 ± 0.01; the normalised cell viability under setting [6] stood at 0.22 ± 0.016.

On to `CN(C)C1CCN(C(=O)c2ccc(NC(=O)Nc3ccc(-c4nc(N5CCOCC5)nc(N5CCOCC5)n4)cc3)cc2)CC1`, for which the normalised cell viability reads like this: under setting [1], 0.231 ± 0.011; under setting [2], 0.105 ± 0.0056; under setting [3], 0.311 ± 0.026; under setting [4], 0.147 ± 0.012; under setting [5], 0.0929 ± 0.0075; under setting [6], 0.0212 ± 0.0032.

With `C=CS(=O)(=O)NC1CCN(C(=O)CNc2cc(I)c(Cl)cc2OC)CC1` [K-Ras(G12C) inhibitor 9], the normalised cell viability amounted to 1.03 ± 0.01 under setting [1]; 1.07 ± 0.029 under setting [2]; 1.04 under setting [3]; 1.04 ± 0.025 under setting [4]; 0.993 ± 0.0036 under setting [5]; 0.996 ± 0.014 under setting [6].

On to `C[N+](C)(C)CC=O` [Betaine aldehyde chloride], for which the normalised cell viability was 0.9877 ± 0.0021 under setting [1]; 0.993 ± 0.012 under setting [2]; 0.9913 ± 0.0081 under setting [3]; 0.993 ± 0.0085 under setting [4]; 0.9647 ± 0.0015 under setting [5]; 0.9803 ± 0.0015 under setting [6].

On to `NC[C@@H](O)c1ccc(O)c(O)c1` [L(-)-Norepinephrine bitartrate], for which the normalised cell viability reads like this: under setting [1], 1 ± 0.018; under setting [2], 0.971 ± 0.011; under setting [3], 1 ± 0.021; under setting [4], 0.968 ± 0.0085; under setting [5], 0.98 ± 0.017; under setting [6], 0.9767 ± 0.0011.

Take `Nc1nc2c(nc(Br)n2C2OC3COP(=O)(O)O[C@@H]3C2O)c(=O)[nH]1` (stereo not given in full) [8-Bromo-cGMP sodium]: the normalised cell viability is 1.023 ± 0.0058 under setting [1]; 1.02 under setting [2]; 1.02 ± 0.01 under setting [3]; 1 ± 0.028 under setting [4]; 1.01 ± 0.011 under setting [5]; 1.01 ± 0.015 under setting [6].

`CCc1ccc(OCc2ccccc2C(=O)Nc2ccc3nc(C)cc(N)c3c2)cc1`: the normalised cell viability reads like this: under setting [1], 1.04 ± 0.011; under setting [2], 0.00134 ± 0.00041; under setting [3], 1.05 ± 0.017; under setting [4], 0.00123 ± 0.00019; under setting [5], 1.023 ± 0.0058; under setting [6], 0.00113 ± 0.0006.

Take `CCN(CC)CCCC(C)Nc1nc(C)cc(Nc2ccc3nc(C)cc(N)c3c2)n1` (stereo not given): the normalised cell viability runs as follows: under setting [1], 0.845 ± 0.0082; under setting [2], 0.444 ± 0.019; under setting [3], 0.888 ± 0.01; under setting [4], 0.688 ± 0.036; under setting [5], 1 ± 0.013; under setting [6], 0.119 ± 0.0062.

As to `Cc1cc([C@@H](C)Nc2ccccc2C(=O)O)c2nc(N3CCOCC3)cc(=O)n2c1`, the normalised cell viability amounted to 0.878 ± 0.043 under setting [1]; 0.764 ± 0.062 under setting [2]; 0.879 ± 0.023 under setting [3]; 0.791 ± 0.03 under setting [4]; 0.9667 ± 0.0091 under setting [5]; 0.899 ± 0.035 under setting [6].

Turning to `CCCC(CCC)C(=O)NO` [Valproic acid hydroxamate], the normalised cell viability under setting [1] amounted to 1 ± 0.022; the normalised cell viability under setting [2] was determined as 1.01 ± 0.022; the normalised cell viability under setting [3] was 1.01 ± 0.016; the normalised cell viability under setting [4] came out at 1.02 ± 0.016; the normalised cell viability under setting [5] was 0.9982 ± 0.0077; the normalised cell viability under setting [6] is 0.9988 ± 0.0092.

For `NC1CCN(O)C1=O` (racemic), the normalised cell viability runs as follows: under setting [1], 0.983 ± 0.011; under setting [2], 0.999 ± 0.011; under setting [3], 0.9857 ± 0.0051; under setting [4], 0.984 ± 0.023; under setting [5], 0.985 ± 0.013; under setting [6], 0.98733 ± 0.00058.

As for `CC(C)C[C@H](NC(=O)CNC(=O)c1cc(Cl)ccc1Cl)B1OC(=O)CC(CC(=O)O)(C(=O)O)O1` (stereo not given in full), the normalised cell viability is, setting by setting: under setting [1], 0.98 ± 0.014; under setting [2], 0.835 ± 0.018; under setting [3], 1.047 ± 0.0058; under setting [4], 1.04 ± 0.015; under setting [5], 0.263 ± 0.024; under setting [6], 0.0378 ± 0.0053.

In the case of `CC(C)C[C@H](NC(=O)CNC(=O)c1cc(Cl)ccc1Cl)B(O)O`, the normalised cell viability under setting [1] came out at 0.978 ± 0.0095; the normalised cell viability under setting [2] was determined as 0.886 ± 0.03; the normalised cell viability under setting [3] was found to be 1.04 ± 0.01; the normalised cell viability under setting [4] came to 1.04 ± 0.011; the normalised cell viability under setting [5] was found to be 0.311 ± 0.032; the normalised cell viability under setting [6] came to 0.0506 ± 0.0038.

With `CCCCCCCCCCCCCCCCCCNC(=O)OCC(COP(=O)([O-])OCC[n+]1ccsc1)OC` (stereo not given), the normalised cell viability came out at 0.9967 ± 0.0035 under setting [1]; 1.02 ± 0.011 under setting [2]; 1.02 ± 0.024 under setting [3]; 1.01 ± 0.015 under setting [4]; 0.997 ± 0.0017 under setting [5]; 0.82 ± 0.33 under setting [6].

Consider `COc1ccc(CCNC[C@@H](O)c2ccc(O)cc2)cc1OC` [R(-)-Denopamine], for which the normalised cell viability reads like this: under setting [1], 1.01 ± 0.01; under setting [2], 1.017 ± 0.0058; under setting [3], 1.02 ± 0.017; under setting [4], 1.013 ± 0.0058; under setting [5], 1.01; under setting [6], 1.01 ± 0.014.

`c1cncc(CN2CCC(n3ncc4c(N5CCOCC5)nc(-c5ccc6[nH]ccc6c5)nc43)CC2)c1`: the normalised cell viability came out at 0.773 ± 0.022 under setting [1]; 0.532 ± 0.036 under setting [2]; 0.743 ± 0.027 under setting [3]; 0.615 ± 0.036 under setting [4]; 0.542 ± 0.035 under setting [5]; 0.24 ± 0.0038 under setting [6].
